Experiments:
[1] = target: Platelet-derived growth factor receptor beta (Homo sapiens) (UniProt P09619); details: at 1 µM;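 note: each value is a mean percent inhibition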
[2] = target: Tyrosine-protein kinase FRK (Homo sapiens) (UniProt P42685); details: at 0.1 µM
[3] = target: Tyrosine-protein kinase FRK (Homo sapiens) (UniProt P42685); details: at 1 µM
[4] = target: Protein-tyrosine kinase 2-beta (Homo sapiens) (UniProt Q14289); details: at 0.1 µM
[5] = target: Protein-tyrosine kinase 2-beta (Homo sapiens) (UniProt Q14289); details: at 1 µM
[6] = target: Proto-oncogene tyrosine-protein kinase receptor Ret (Homo sapiens) (UniProt P07949); details: at 0.1 µM
Proto-oncogene tyrosine-protein kinase receptor Ret (Homo sapiens), sequence (P07949 whole entry): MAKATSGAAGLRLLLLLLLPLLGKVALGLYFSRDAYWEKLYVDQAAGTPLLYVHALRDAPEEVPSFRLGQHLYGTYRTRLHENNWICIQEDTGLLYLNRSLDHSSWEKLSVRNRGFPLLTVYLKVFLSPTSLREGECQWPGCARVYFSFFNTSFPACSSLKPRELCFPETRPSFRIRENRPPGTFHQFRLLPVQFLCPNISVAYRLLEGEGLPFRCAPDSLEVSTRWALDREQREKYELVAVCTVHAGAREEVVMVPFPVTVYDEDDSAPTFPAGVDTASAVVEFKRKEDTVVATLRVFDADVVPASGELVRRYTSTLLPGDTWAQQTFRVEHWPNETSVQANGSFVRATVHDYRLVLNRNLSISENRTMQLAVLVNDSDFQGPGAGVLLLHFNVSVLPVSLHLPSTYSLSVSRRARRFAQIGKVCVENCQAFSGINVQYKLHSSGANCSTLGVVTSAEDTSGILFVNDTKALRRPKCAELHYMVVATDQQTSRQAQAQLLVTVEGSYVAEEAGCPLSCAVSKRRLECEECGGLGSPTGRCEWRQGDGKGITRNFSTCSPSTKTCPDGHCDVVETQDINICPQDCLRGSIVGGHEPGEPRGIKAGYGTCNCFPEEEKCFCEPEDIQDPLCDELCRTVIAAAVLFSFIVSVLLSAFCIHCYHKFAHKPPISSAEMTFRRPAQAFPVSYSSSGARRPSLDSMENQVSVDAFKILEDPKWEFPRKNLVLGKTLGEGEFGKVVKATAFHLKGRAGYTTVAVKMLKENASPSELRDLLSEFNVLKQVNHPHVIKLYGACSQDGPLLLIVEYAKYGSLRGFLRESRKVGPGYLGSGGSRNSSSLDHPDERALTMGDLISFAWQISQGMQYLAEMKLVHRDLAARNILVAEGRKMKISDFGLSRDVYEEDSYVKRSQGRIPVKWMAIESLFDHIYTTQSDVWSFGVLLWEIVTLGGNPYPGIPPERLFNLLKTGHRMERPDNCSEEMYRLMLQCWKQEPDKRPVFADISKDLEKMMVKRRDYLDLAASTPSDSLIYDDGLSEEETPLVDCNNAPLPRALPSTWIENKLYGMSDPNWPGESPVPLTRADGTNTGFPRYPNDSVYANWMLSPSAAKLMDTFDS

[7] = target: Proto-oncogene tyrosine-protein kinase receptor Ret (Homo sapiens) (UniProt P07949); details: at 1 µM
[8] = system: Proto-oncogene tyrosine-protein kinase receptor Ret (Homo sapiens), P07949 [V804L]; details: at 0.1 µM
Proto-oncogene tyrosine-protein kinase receptor Ret (Homo sapiens), P07949 [V804L], sequence (P07949 whole entry V804L): as the sequence (P07949 whole entry) above, with V804L counted along it

[9] = system: Proto-oncogene tyrosine-protein kinase receptor Ret (Homo sapiens), P07949 [V804L]; details: at 1 µM
[10] = system: Proto-oncogene tyrosine-protein kinase receptor Ret (Homo sapiens), P07949 [Y791F]; details: at 0.1 µM
Proto-oncogene tyrosine-protein kinase receptor Ret (Homo sapiens), P07949 [Y791F], sequence (P07949 whole entry Y791F): as the sequence (P07949 whole entry) above, with Y791F counted along it

[11] = system: Proto-oncogene tyrosine-protein kinase receptor Ret (Homo sapiens), P07949 [Y791F]; details: at 1 µM
[12] = target: Macrophage-stimulating protein receptor (Homo sapiens) (UniProt Q04912); details: at 0.1 µM
Macrophage-stimulating protein receptor (Homo sapiens), sequence (Q04912 25-304 limits assumed): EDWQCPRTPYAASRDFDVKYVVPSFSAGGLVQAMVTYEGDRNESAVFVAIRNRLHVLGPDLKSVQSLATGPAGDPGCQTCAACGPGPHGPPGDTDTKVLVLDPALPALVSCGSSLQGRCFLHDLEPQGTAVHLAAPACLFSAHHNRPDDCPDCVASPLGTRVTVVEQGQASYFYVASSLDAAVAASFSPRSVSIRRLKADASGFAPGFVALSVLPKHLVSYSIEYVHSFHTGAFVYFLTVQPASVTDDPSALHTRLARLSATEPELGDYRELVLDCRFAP
Macrophage-stimulating protein receptor (Homo sapiens), sequence (Q04912 310-1400 limits assumed): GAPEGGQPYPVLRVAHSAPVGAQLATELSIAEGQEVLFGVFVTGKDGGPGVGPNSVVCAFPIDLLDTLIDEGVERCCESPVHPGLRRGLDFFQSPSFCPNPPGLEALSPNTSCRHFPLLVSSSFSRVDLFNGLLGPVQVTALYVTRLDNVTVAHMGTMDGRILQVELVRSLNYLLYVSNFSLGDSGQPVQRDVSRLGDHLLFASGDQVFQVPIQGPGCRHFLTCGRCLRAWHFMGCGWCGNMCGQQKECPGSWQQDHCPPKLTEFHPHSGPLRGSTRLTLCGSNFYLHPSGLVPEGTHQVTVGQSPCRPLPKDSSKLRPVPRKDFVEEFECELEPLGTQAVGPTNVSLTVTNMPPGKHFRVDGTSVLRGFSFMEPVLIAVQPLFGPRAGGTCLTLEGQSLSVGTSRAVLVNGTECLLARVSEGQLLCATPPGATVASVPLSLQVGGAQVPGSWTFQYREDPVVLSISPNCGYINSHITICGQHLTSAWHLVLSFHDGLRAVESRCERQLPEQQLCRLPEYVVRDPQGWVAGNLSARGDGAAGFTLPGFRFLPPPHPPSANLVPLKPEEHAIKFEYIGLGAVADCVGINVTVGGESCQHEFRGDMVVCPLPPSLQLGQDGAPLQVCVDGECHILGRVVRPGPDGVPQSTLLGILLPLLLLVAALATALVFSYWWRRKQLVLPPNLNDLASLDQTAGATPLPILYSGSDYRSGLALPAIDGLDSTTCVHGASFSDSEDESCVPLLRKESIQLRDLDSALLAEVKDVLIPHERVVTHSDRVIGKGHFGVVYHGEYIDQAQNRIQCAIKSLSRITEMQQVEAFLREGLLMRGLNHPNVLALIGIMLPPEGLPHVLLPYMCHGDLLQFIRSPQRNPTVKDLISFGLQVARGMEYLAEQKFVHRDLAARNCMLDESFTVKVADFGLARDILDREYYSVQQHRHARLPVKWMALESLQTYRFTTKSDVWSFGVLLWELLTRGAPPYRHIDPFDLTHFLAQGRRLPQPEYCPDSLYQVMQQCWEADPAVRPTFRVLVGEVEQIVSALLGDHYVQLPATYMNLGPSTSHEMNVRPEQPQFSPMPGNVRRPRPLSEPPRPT

[13] = target: Macrophage-stimulating protein receptor (Homo sapiens) (UniProt Q04912); details: at 1 µM
[14] = target: Proto-oncogene tyrosine-protein kinase ROS (Homo sapiens) (UniProt P08922); details: at 0.1 µM
[15] = target: Proto-oncogene tyrosine-protein kinase ROS (Homo sapiens) (UniProt P08922); details: at 1 µM
[16] = target: Proto-oncogene tyrosine-protein kinase Src (Homo sapiens) (UniProt P12931); details: at 0.1 µM
[17] = target: Proto-oncogene tyrosine-protein kinase Src (Homo sapiens) (UniProt P12931); details: at 1 µM
[18] = target: Tyrosine-protein kinase Srms (Homo sapiens) (UniProt Q9H3Y6); details: at 0.1 µM
Tyrosine-protein kinase Srms (Homo sapiens), sequence (Q9H3Y6 whole entry): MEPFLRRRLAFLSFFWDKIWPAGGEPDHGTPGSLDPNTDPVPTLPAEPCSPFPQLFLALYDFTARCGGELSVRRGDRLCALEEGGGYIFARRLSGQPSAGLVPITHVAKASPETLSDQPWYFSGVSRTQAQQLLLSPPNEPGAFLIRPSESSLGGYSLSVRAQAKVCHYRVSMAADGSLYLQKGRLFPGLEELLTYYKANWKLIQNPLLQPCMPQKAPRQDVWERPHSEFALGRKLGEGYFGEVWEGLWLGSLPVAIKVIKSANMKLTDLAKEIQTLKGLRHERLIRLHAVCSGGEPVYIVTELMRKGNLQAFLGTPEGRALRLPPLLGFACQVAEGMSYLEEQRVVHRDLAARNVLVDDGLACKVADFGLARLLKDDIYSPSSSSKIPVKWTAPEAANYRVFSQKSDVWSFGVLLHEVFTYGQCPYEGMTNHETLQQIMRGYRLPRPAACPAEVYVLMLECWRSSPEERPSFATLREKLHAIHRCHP

[19] = target: Tyrosine-protein kinase Srms (Homo sapiens) (UniProt Q9H3Y6); details: at 1 µM
[20] = target: Tyrosine-protein kinase SYK (Homo sapiens) (UniProt P43405); details: at 0.1 µM;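 note: reported percentages are mean inhibition values for SYK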

Tyrosine-protein kinase FRK (Homo sapiens), sequence (P42685 whole entry): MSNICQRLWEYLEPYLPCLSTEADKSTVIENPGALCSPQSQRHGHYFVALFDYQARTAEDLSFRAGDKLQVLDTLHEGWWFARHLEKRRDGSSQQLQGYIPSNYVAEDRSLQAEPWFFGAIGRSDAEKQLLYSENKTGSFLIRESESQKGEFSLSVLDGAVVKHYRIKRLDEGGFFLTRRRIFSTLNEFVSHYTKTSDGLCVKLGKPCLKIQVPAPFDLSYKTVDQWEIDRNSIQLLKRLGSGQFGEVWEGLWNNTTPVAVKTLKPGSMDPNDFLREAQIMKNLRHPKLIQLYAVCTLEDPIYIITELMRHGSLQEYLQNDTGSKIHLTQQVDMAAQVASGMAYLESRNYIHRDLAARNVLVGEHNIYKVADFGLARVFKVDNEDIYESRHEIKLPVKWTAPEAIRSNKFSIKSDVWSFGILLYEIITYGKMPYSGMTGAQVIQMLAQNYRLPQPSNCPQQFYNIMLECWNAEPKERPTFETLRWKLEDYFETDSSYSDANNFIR
Platelet-derived growth factor receptor beta (Homo sapiens), sequence (P09619 whole entry): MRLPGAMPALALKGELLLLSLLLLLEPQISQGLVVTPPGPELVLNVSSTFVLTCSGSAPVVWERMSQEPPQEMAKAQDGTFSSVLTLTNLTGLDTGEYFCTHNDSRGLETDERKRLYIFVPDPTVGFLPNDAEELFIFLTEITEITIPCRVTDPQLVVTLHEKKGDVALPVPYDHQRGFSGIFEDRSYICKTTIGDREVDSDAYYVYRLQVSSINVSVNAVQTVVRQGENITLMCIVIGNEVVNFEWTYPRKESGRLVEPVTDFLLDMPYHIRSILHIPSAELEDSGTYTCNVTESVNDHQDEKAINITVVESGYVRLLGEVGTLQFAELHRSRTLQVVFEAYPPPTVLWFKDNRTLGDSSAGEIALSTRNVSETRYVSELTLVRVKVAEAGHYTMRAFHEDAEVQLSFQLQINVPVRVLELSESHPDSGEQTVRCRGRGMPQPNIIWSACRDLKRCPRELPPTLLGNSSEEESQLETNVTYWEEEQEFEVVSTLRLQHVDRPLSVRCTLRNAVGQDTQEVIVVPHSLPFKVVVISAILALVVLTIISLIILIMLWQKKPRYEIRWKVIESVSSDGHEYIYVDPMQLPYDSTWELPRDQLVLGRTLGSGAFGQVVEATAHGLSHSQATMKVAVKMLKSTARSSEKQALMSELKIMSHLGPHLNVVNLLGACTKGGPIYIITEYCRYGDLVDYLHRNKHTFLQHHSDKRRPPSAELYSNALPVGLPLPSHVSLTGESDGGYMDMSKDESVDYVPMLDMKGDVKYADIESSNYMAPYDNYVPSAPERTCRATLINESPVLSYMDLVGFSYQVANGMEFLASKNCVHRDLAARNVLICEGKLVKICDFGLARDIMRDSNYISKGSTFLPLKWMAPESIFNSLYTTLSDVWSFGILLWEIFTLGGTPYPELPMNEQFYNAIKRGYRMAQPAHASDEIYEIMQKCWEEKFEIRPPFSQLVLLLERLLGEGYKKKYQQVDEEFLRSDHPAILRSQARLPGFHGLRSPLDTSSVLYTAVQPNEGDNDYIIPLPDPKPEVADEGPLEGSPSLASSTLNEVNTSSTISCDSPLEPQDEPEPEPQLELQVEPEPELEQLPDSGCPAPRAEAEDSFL

## COc1cc2c(cc1Nc1nc(Nc3ccsc3C(N)=O)c3cc[nH]c3n1)N(C(=O)CN(C)C)CCC2(C)C
[1]
  inhibition: 62.7%
[2]
  inhibition: 2.92%
[3]
  inhibition: 8.45%
[4]
  inhibition: 88.3%
[5]
  inhibition: 96.7%
[6]
  inhibition: 8.13%
[7]
  inhibition: 14.1%
[8]
  inhibition: 12.9%
[9]
  inhibition: 38.1%
[10]
  inhibition: 8.97%
[11]
  inhibition: 18.7%
[12]
  inhibition: -4.25%
[13]
  inhibition: 28.9%
[14]
  inhibition: 79.7%
[15]
  inhibition: 83.1%
[16]
  inhibition: 0.33%
[17]
  inhibition: 11.7%
[18]
  inhibition: -1.82%
[19]
  inhibition: -3.22%
[20]
  inhibition: -6.01%

## CNC(=O)c1cccc(C#Cc2cncnc2Nc2ccc(OCc3cccc(F)c3)c(Cl)c2)c1
[1]
  inhibition: 14.1%
[2]
  inhibition: -0.32%
[3]
  inhibition: -0.09%
[4]
  inhibition: -0.72%
[5]
  inhibition: 5.17%
[6]
  inhibition: 1.18%
[7]
  inhibition: 11.6%
[8]
  inhibition: 2.44%
[9]
  inhibition: 12.6%
[10]
  inhibition: 0.02%
[11]
  inhibition: 20.7%
[12]
  inhibition: 0.58%
[13]
  inhibition: 0.88%
[14]
  inhibition: -2.5%
[15]
  inhibition: 1.03%
[16]
  inhibition: -0.84%
[17]
  inhibition: 5.22%
[18]
  inhibition: 0.46%
[19]
  inhibition: 1.17%
[20]
  inhibition: -6.37%

## COc1cc(N2CCN(C(C)C)CC2)ccc1Nc1nc(Nc2ccc(F)cc2C(N)=O)c2cc[nH]c2n1
[1]
  inhibition: 26.9%
[2]
  inhibition: 2.93%
[3]
  inhibition: 12.7%
[4]
  inhibition: 95.5%
[5]
  inhibition: 97.8%
[6]
  inhibition: -3.34%
[7]
  inhibition: 9.44%
[8]
  inhibition: 8.15%
[9]
  inhibition: 43.8%
[10]
  inhibition: 4.48%
[11]
  inhibition: 16.6%
[12]
  inhibition: 0.61%
[13]
  inhibition: -0.44%
[14]
  inhibition: 51.8%
[15]
  inhibition: 81.8%
[16]
  inhibition: 6.34%
[17]
  inhibition: 10.4%
[18]
  inhibition: 1.36%
[19]
  inhibition: 7.98%
[20]
  inhibition: 0.19%

## [O-][S+]1CCN(Cc2ccc(-c3ccc4ncnc(Nc5ccc(OCc6cccc(F)c6)c(Cl)c5)c4c3)o2)CC1
[1]
  inhibition: 8%
[2]
  inhibition: 4.01%
[3]
  inhibition: 4.89%
[4]
  inhibition: 4.76%
[5]
  inhibition: 11.7%
[6]
  inhibition: 3.9%
[7]
  inhibition: 8.36%
[8]
  inhibition: 7.71%
[9]
  inhibition: 16.5%
[10]
  inhibition: 6.06%
[11]
  inhibition: 9.63%
[12]
  inhibition: 3.82%
[13]
  inhibition: 6.8%
[14]
  inhibition: 4.15%
[15]
  inhibition: 2.36%
[16]
  inhibition: 8.56%
[17]
  inhibition: 10.2%
[18]
  inhibition: 0.4%
[19]
  inhibition: -1.62%
[20]
  inhibition: 2.13%

## COc1ccc(CNC(=O)c2ccc(-c3cc(-c4nnc(C)o4)ccc3C)cc2)cc1
[1]
  inhibition: 13%
[2]
  inhibition: 0.66%
[3]
  inhibition: 1.5%
[4]
  inhibition: -0.09%
[5]
  inhibition: 5.83%
[6]
  inhibition: 7.22%
[7]
  inhibition: 7.69%
[8]
  inhibition: 14%
[9]
  inhibition: 15.8%
[10]
  inhibition: 6.44%
[11]
  inhibition: 19.9%
[12]
  inhibition: 10.5%
[13]
  inhibition: 3.7%
[14]
  inhibition: 6.1%
[15]
  inhibition: 5.4%
[16]
  inhibition: 1.18%
[17]
  inhibition: 2.9%
[18]
  inhibition: 3.8%
[19]
  inhibition: 8.13%
[20]
  inhibition: 2.81%

## COc1cccc(-c2c[nH]c3c(N/N=C/c4ccncc4)ncnc23)c1
[1]
  inhibition: 81.1%
[2]
  inhibition: 1.61%
[3]
  inhibition: 3.28%
[4]
  inhibition: 2.76%
[5]
  inhibition: 9.78%
[6]
  inhibition: 10.7%
[7]
  inhibition: 37.9%
[8]
  inhibition: 7.65%
[9]
  inhibition: 30.7%
[10]
  inhibition: 10.2%
[11]
  inhibition: 39.7%
[12]
  inhibition: 9.37%
[13]
  inhibition: 42.4%
[14]
  inhibition: 4.61%
[15]
  inhibition: 14.4%
[16]
  inhibition: 29.8%
[17]
  inhibition: 77.3%
[18]
  inhibition: 1.92%
[19]
  inhibition: 11.8%
[20]
  inhibition: -4.09%

## CS(=O)(=O)CCNCc1coc(-c2ccc3ncnc(Nc4ccc(OCc5ccccc5)cc4)c3c2)c1
[1]
  inhibition: 5.87%
[2]
  inhibition: 1.08%
[3]
  inhibition: 0.27%
[4]
  inhibition: 3.8%
[5]
  inhibition: 3.38%
[6]
  inhibition: 3.04%
[7]
  inhibition: 8.54%
[8]
  inhibition: 3.88%
[9]
  inhibition: 5.06%
[10]
  inhibition: 6.2%
[11]
  inhibition: 8.25%
[12]
  inhibition: -5.7%
[13]
  inhibition: 2.31%
[14]
  inhibition: 4.75%
[15]
  inhibition: 4.27%
[16]
  inhibition: 8.85%
[17]
  inhibition: 10.9%
[18]
  inhibition: 3.44%
[19]
  inhibition: 3.19%
[20]
  inhibition: 2.29%

## COC(=O)Nc1nc2ccc(S(=O)(=O)c3ccc(NC(=O)Nc4cc(C(F)(F)F)ccc4F)cc3)cc2[nH]1
[1]
  inhibition: 4.49%
[2]
  inhibition: 2.02%
[3]
  inhibition: 0.33%
[4]
  inhibition: 2.8%
[5]
  inhibition: 6.27%
[6]
  inhibition: 5.15%
[7]
  inhibition: 5.22%
[8]
  inhibition: 5.11%
[9]
  inhibition: 2.64%
[10]
  inhibition: 5.5%
[11]
  inhibition: 0.06%
[12]
  inhibition: 0.24%
[13]
  inhibition: 1.14%
[14]
  inhibition: 2.51%
[15]
  inhibition: 3.41%
[16]
  inhibition: 7.41%
[17]
  inhibition: 6.38%
[18]
  inhibition: -0.37%
[19]
  inhibition: -3.26%
[20]
  inhibition: 1.38%

## COC(=O)c1sc(-n2cnc3cc(OC)c(OC)cc32)cc1OCc1ccccc1C(F)(F)F
[1]
  inhibition: 54.9%
[2]
  inhibition: 2.68%
[3]
  inhibition: 2.31%
[4]
  inhibition: 11.6%
[5]
  inhibition: 10.7%
[6]
  inhibition: 24.8%
[7]
  inhibition: 64.5%
[8]
  inhibition: 9.09%
[9]
  inhibition: 27.8%
[10]
  inhibition: 25.1%
[11]
  inhibition: 52.3%
[12]
  inhibition: 0.58%
[13]
  inhibition: 1.46%
[14]
  inhibition: 6.32%
[15]
  inhibition: 12.3%
[16]
  inhibition: 1.51%
[17]
  inhibition: 24.7%
[18]
  inhibition: -2.13%
[19]
  inhibition: -3.45%
[20]
  inhibition: -5.15%

## CC(=O)Nc1cccc(C#Cc2cncnc2Nc2ccc(OCc3cccc(F)c3)c(Cl)c2)c1
[1]
  inhibition: 6.94%
[2]
  inhibition: 0.81%
[3]
  inhibition: 2.51%
[4]
  inhibition: -2.17%
[5]
  inhibition: 4.14%
[6]
  inhibition: 6.84%
[7]
  inhibition: 11%
[8]
  inhibition: 5.7%
[9]
  inhibition: 9.51%
[10]
  inhibition: 13.3%
[11]
  inhibition: 13.3%
[12]
  inhibition: 0.77%
[13]
  inhibition: 4.22%
[14]
  inhibition: 7.46%
[15]
  inhibition: 12.2%
[16]
  inhibition: 10.8%
[17]
  inhibition: 6.18%
[18]
  inhibition: 2.87%
[19]
  inhibition: 0.23%
[20]
  inhibition: 3.21%

## CCn1c(-c2nonc2N)nc2c(C#CC(C)(C)O)nc(OC[C@H](N)c3ccccc3)cc21
[1]
  inhibition: 57.2%
[2]
  inhibition: -0.38%
[3]
  inhibition: 2.68%
[4]
  inhibition: 1.28%
[5]
  inhibition: 9.96%
[6]
  inhibition: 6.89%
[7]
  inhibition: 38%
[8]
  inhibition: 1.38%
[9]
  inhibition: 6.67%
[10]
  inhibition: 18.6%
[11]
  inhibition: 41.3%
[12]
  inhibition: 4.34%
[13]
  inhibition: -1.45%
[14]
  inhibition: 9.15%
[15]
  inhibition: 9.48%
[16]
  inhibition: 8.29%
[17]
  inhibition: 13.7%
[18]
  inhibition: 2.09%
[19]
  inhibition: 1.99%
[20]
  inhibition: 2.17%

## Nc1nc(-c2cccc(Cl)c2)c(-c2ccc3ncccc3n2)s1
[1]
  inhibition: 15%
[2]
  inhibition: 3.21%
[3]
  inhibition: 3.32%
[4]
  inhibition: 10.4%
[5]
  inhibition: 14.5%
[6]
  inhibition: 4.79%
[7]
  inhibition: 5.99%
[8]
  inhibition: 8.87%
[9]
  inhibition: 14.1%
[10]
  inhibition: 3.93%
[11]
  inhibition: 15.2%
[12]
  inhibition: 4.75%
[13]
  inhibition: 10.5%
[14]
  inhibition: 6.74%
[15]
  inhibition: 11.4%
[16]
  inhibition: 4.18%
[17]
  inhibition: 13.6%
[18]
  inhibition: -1.79%
[19]
  inhibition: -1.08%
[20]
  inhibition: -2.15%

## COc1cc2ncn(-c3cc(OCc4ccccc4C(F)(F)F)c(C(=O)N(C)C)s3)c2cc1OC
[1]
  inhibition: 34.4%
[2]
  inhibition: 0.68%
[3]
  inhibition: -0.25%
[4]
  inhibition: -0.29%
[5]
  inhibition: -5.44%
[6]
  inhibition: 3.06%
[7]
  inhibition: 22.1%
[8]
  inhibition: 0.43%
[9]
  inhibition: 7.17%
[10]
  inhibition: 1.87%
[11]
  inhibition: 23.4%
[12]
  inhibition: 1.82%
[13]
  inhibition: -1.06%
[14]
  inhibition: 1.8%
[15]
  inhibition: 2.67%
[16]
  inhibition: 0.91%
[17]
  inhibition: 3.6%
[18]
  inhibition: 1.16%
[19]
  inhibition: 1.35%
[20]
  inhibition: 4.44%

Reference: ChEMBL document CHEMBL1961873, “Compounds: GSK PKIS; Assays: Nanosyn kinase panel” (2012)
